Assay [1] in a line: qHTS assay to identify aromatase inhibitors - cell viability counter screen (AID 743084).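 Further: cells stimulated with testosterone during compound exposure; nearly all actives have a fitted effect of over 55% in size.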 Further: potency means the concentration at half of the fitted maximal effect. For orientation: qHTS replaces the single test concentration by a dilution series.
The target of assay [2] is Aryl hydrocarbon receptor (Homo sapiens) (UniProt P35869). Kind of assay: qHTS assay to identify small molecule that activate the aryl hydrocarbon receptor (AhR) signaling pathway (AID 743085). Further: nearly all actives have a fitted effect of over 15% in size. Further: potency means the concentration at half of the fitted maximal effect.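 On activation: HG2L7.5c1 human HepG2 liver cells with stably integrated DRE-driven firefly reporter; series mostly up to about 70 µM.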 In a few lines:
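A multiplexed format paired cell viability (CellTiter-Fluor fluorescence) with AhR-dependent luciferase output (ONE-Glo luminescence) in the same wells of HepG2 DRE-luc cells after 24 h compound exposure at 37C.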

The nature of assay [3]: qHTS assay to identify small molecule that activate the aryl hydrocarbon receptor (AhR) signaling pathway - cell viability counter screen (AID 743086).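 Further: HepG2 liver cells carrying the AhR DRE luciferase reporter; series mostly up to about 70 µM; nearly all actives have a fitted effect of over 45% in size.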 The essentials: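 HepG2-AhR-luc (HG2L7.5c1) cells, 4000/well, treated 24 h at 37 C with compound; viability measured as CellTiter-Fluor fluorescence after 30 min in the same wells as the luciferase read.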
The target of assay [4] is Peroxisome proliferator-activated receptor gamma (Homo sapiens) (UniProt P37231). Kind of assay: qHTS assay to identify small molecule agonists of the peroxisome proliferator-activated receptor gamma (PPARg) signaling pathway (AID 743094; active means well fitted activation curve with a large enough effect in the signal ratio in the repeat runs, not every such curve was filed as active; the % refers to the signal ratio; further: potency means the concentration at half of the fitted maximal effect). In a few lines: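 GeneBLAzer PPARg UAS-bla HEK293H cells were plated, rested 5 h, then exposed to compounds for 17 h at 37C. Beta-lactamase activity was read by LiveBLAzer B/G FRET substrate fluorescence after 1 h at room temperature.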

Assay [5] shares this target. Kind of assay: qHTS assay to identify small molecule antagonists of the peroxisome proliferator-activated receptor gamma (PPARg) signaling pathway (AID 743191; calls by dose curve; further: series mostly up to about 63 µM; nearly all actives have a fitted effect of over 30% in size). In a few lines: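 GeneBLAzer PPARg UAS-bla HEK293H cells, 5 h post-plating, exposed to compounds 17 h at 37C. LiveBLAzer B/G FRET substrate added for 1 h at room temperature; beta-lactamase reporter read by fluorescence intensity.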

The nature of assay [6]: qHTS assay to identify small molecule antagonists of the peroxisome proliferator-activated receptor gamma (PPARg) signaling pathway - cell viability counter screen (AID 743194). Further: nearly all actives have a fitted effect of over 55% in size. Further: potency means the concentration at half of the fitted maximal effect. The settings on record: Potency: co-treated with 50 nM rosiglitazone. The essentials: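 Cytotoxicity counter screen in PPARg-bla HEK293H cells, same wells as reporter assay. Compounds plus 50 nM rosiglitazone (final) for 17 h at 37 C, then viability read by CellTiter-Glo luminescence.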

A short description of assay [7]: qHTS assay for small molecule agonists of the antioxidant response element (ARE) signaling pathway (AID 743202; active means well fitted activation curve with a large enough effect in the signal ratio in the repeat runs, not every such curve was filed as active; the % refers to the signal ratio; further: potency means the concentration at half of the fitted maximal effect). The essentials: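 Agonist mode reporter screen: HepG2 cells with ARE-controlled beta-lactamase are incubated with test compounds for 16 h at 37 C, and beta-lactamase activity is measured as fluorescence of cleaved B/G FRET substrate.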
The nature of assay [8]: qHTS assay for small molecule agonists of the antioxidant response element (ARE) signaling pathway - cell viability counter screen (AID 743203; calls by dose curve; further: nearly all actives have a fitted effect of over 55% in size; further: potency means the concentration at half of the fitted maximal effect). In a few lines:
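ARE-bla HepG2 cells were plated, rested 5 h at 37C/5% CO2, then exposed to compounds in DMSO for 16 h. Viability was read as CellTiter-Glo luminescence after 30 min at room temperature, in the same wells as the ARE screen.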

A short description of assay [9]: qHTS assay for small molecule activators of the heat shock response signaling pathway - cell viability counter screen (AID 743209). Further: nearly all actives have a fitted effect of over 50% in size. The essentials: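 HSE-bla HeLa cells plated overnight, then exposed to Tox21 compounds (23 nL in DMSO) for 5 h at 37 C. After the bla reporter read, CellTiter-Glo was added in the same wells and luminescence read after 30 min at room temperature.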

A short description of assay [10]: qHTS assay for small molecule activators of the heat shock response signaling pathway (AID 743210; active means well fitted activation curve with a large enough effect in the signal ratio in the repeat runs, with a control signal flat, not every such curve was filed as active; the % refers to the signal ratio;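 further: HeLa cells with beta-lactamase reporter driven by heat shock elements; series mostly up to about 63 µM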). The essentials:
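Quantitative high-throughput format using an engineered HeLa line in which heat shock response elements drive beta-lactamase; after 5 h with compound, cells received a B/G FRET substrate and fluorescence was read.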

Where “and” joins values, the source holds several entries; their conditions need not be identical. Identical values can stand only once. Records with an inconclusive call do not appear. Unmarked numbers belong to inactive results. Calls of active or inactive are those of the source. Unless noted, the call rests on the fitted dose curve; in most records, active means well fitted curve in the direction sought with a large enough effect in the repeat runs; inconclusive means weak or mixed curves; inactive means no such curve, though single readings can be large; an effect the other way counts as inactive or inconclusive.
On the % scale 0 is the no-effect control and ±100 the full control effect.

Peroxisome proliferator-activated receptor gamma (Homo sapiens), sequence (P37231 whole entry, looked up): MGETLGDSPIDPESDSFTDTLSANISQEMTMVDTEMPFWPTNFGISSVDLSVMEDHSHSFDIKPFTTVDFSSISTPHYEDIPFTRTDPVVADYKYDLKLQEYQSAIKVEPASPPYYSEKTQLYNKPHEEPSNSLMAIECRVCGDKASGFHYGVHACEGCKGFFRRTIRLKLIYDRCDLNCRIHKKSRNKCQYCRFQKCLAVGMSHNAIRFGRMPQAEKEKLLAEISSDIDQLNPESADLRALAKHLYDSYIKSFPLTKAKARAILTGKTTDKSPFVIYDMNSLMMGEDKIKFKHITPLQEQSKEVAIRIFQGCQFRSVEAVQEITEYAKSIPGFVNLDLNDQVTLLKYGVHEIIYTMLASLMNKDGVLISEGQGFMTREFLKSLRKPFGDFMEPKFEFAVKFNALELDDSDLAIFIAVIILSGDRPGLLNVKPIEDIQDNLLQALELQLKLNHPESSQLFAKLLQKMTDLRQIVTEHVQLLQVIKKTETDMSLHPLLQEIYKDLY
Aryl hydrocarbon receptor (Homo sapiens), sequence (P35869 whole entry, looked up): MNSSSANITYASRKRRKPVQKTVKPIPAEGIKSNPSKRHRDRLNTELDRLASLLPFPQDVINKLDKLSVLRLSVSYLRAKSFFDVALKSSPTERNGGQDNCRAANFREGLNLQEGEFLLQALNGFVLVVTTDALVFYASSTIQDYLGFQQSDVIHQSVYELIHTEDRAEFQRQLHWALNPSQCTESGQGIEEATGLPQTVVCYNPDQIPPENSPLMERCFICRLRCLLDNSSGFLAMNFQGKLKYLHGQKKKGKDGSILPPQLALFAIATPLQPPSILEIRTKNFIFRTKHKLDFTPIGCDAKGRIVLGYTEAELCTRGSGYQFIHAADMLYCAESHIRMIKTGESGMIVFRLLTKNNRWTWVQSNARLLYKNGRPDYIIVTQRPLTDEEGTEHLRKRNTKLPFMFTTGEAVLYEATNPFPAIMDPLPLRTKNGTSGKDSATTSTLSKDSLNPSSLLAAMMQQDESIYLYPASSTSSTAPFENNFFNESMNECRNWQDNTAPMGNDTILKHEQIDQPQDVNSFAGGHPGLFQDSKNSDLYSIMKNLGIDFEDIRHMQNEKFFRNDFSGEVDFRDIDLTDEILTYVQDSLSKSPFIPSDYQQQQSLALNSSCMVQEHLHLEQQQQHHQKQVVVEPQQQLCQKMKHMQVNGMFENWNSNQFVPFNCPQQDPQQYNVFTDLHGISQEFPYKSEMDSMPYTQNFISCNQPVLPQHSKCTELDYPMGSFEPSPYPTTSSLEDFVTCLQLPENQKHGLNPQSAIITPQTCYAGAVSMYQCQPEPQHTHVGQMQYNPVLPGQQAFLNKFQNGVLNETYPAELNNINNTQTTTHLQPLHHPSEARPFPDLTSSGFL

`NC(=S)c1c(Cl)cccc1Cl`: the Potency entry in assay [1], in assay [2], in assay [3], in [4], in [5] and in [6] was “inactive” each time. Besides, the Potency entry in assay [7], in assay [8], in [9] and in assay [10] was “inactive” each time.

For `C[N+]1(CCC(C(N)=O)(c2ccccc2)c2ccccc2)CCCCC1`, the Potency result in [1], in assay [2], in [3], in [4], in assay [5] and in assay [6] was “inactive” in each case. The Potency entry in assay [7], in assay [8], in [9] and in [10] was “inactive” each time.

Turning to `C=CCOC(=O)C(C)(C)OC(=O)c1cc(-n2c(=O)cc(C(F)(F)F)n(C)c2=O)ccc1Cl`, the Potency entry in assay [1], in assay [2], in [3], in assay [4], in [5] and in assay [6] was “inactive” throughout. The Potency result in [8], in assay [9] and in [10] was “inactive” throughout.

Consider `COc1ccc(C(O)(c2cncnc2)C2CC2)cc1` (stereo not given), for which the Potency entry in assay [1], in assay [2], in assay [3], in [4], in [5] and in [6] was “inactive” in each case. Moreover, the Potency result in assay [7], in assay [8], in [9] and in [10] was “inactive” in each case.

On to `CN[C@@H](C)[C@H](O)c1ccccc1`, for which the Potency result in assay [1], in [2], in assay [3], in assay [4], in [5] and in [6] was “inactive” each time. In addition, the Potency result in assay [7], in [8], in assay [9] and in assay [10] was “inactive” each time.

Turning to `Nc1ccc2c(c1)Cc1ccccc1-2`, the Potency entry in assay [1], in assay [3], in [4], in assay [5], in assay [6] and in [8] was “inactive” in each case. Moreover, the Potency result in [9] and in [10] was “inactive” each time. Moreover, in [2], the Potency is 68.2 µM (active).

Regarding `N#CC(C#N)=C(C#N)C#N`, the Potency entry in assay [1], in [2], in [3], in [4], in assay [5] and in assay [6] was “inactive” in each case. Besides, the Potency entry in assay [8], in assay [9] and in assay [10] was “inactive” in each case. Also, the Potency in assay [7] was 7.17 µM (active).

Turning to `CC(C)CCON=O`, the Potency result in [1], in [2], in assay [3], in [4], in assay [5] and in assay [6] was “inactive” throughout. Moreover, the Potency result in assay [7], in [8], in assay [9] and in assay [10] was “inactive” throughout.

`CCOP(=O)(SC(C)CC)N1CCSC1=O` (stereo not given): the Potency result in assay [1], in [2], in assay [3], in [4], in assay [5] and in assay [6] was “inactive” each time. For the same molecule, the Potency entry in assay [8], in assay [9] and in assay [10] was “inactive” in each case.

On to `CCC1(CCC(C)C)C(=O)NC(=O)NC1=O`, for which the Potency entry in assay [1], in [2], in assay [3], in assay [4], in assay [5] and in assay [6] was “inactive” each time. Besides, the Potency result in assay [7], in assay [8], in assay [9] and in assay [10] was “inactive” each time.

Take `COCc1cnc(C2=NC(C)(C(C)C)C(=O)N2)c(C(=O)O)c1` (stereo not given): the Potency result in [1], in assay [2], in [3], in assay [4], in assay [5] and in assay [6] was “inactive” each time. In addition, the Potency entry in assay [8] and in assay [9] was “inactive” each time.

Consider `CN(C)N`, for which the Potency entry in assay [1], in [2], in assay [3], in [4], in assay [5] and in assay [6] was “inactive” in each case. In addition, the Potency entry in [7], in assay [8], in [9] and in [10] was “inactive” each time.

For `NCCc1cc(O)c(O)cc1O`, the Potency result in assay [1], in assay [2], in assay [3], in assay [4], in assay [5] and in assay [6] was “inactive” each time. The Potency entry in [8], in assay [9] and in assay [10] was “inactive” throughout.

With `CCOP(=S)(S)OCC`, the Potency entry in assay [1], in assay [2], in assay [3], in [4], in assay [5] and in assay [6] was “inactive” throughout. Also, the Potency result in [7], in [8], in [9] and in assay [10] was “inactive” in each case.

Consider `COP(=O)(OC)OC(Br)C(Cl)(Cl)Br` (stereo not given), for which the Potency in assay [1] was 48.6 µM (active); in [4], 54.9 µM (active); in assay [7], 19.4 µM (active) and 9.69 µM (active). The Potency entry in assay [2], in assay [3], in [8], in [9] and in assay [10] was “inactive” in each case.

With `CCCCCCCCCCCCN=C(N)N`, the activity change, negative = cytotoxicity in [1] was -14.3% [at 3.79 µM]; in assay [9], -18.4% [at 2.7 µM]. Also, the figures for the activation in assay [2] and in assay [4] were -0.0242% [at 3.79 µM] and 0.522% [at 3.17 µM], respectively. Moreover, the viability change, negative = cytotoxic in assay [3] is -4.27% [at 3.79 µM]; in assay [8] it was -8.9% [at 3.74 µM]. For the same molecule, the ratio activity, negative = inhibition in assay [5] was -16.9% [at 2.7 µM].

On to `O=C1c2ccccc2C(=O)N1SC(Cl)(Cl)Cl`, for which the Potency in assay [1] is 1.22 µM (active); in assay [6], 2.19 µM (active); in assay [8], 60.3 µM (active) and 13.7 µM (active). Further, the Potency entry in assay [2], in [3] and in assay [4] was “inactive” each time.

The values are drawn from PubChem BioAssay (Tox21).
